Results on 2 molecules are retold here after PubChem BioAssay AID720576 (National Center for Advancing Translational Sciences (NCATS), 2013).

Each structure is given as a SMILES string. Some of the results follow. Entries that show only a call come without a potency. Records with an inconclusive call do not appear. Active and inactive are the calls of the source. The call rests on the fitted dose curve; in most records, active means well fitted inhibition curve with a large enough effect; inconclusive means small, poorly fitted or top-dose-only effect; inactive means no such curve, though single readings can be large or run the other way.

The nature of this test: qHTS Assay for Inhibitors of Hepatitis C Virus (HCV): Cytotoxicity Counterscreen for Cherry-picked Compounds. The source says:
Hepatitis C virus (HCV) infects about 200 million people in the world. Many infected people progress to chronic liver disease including cirrhosis with a risk of developing liver cancer. To date, there is no effective vaccine for hepatitis C. Current therapy based on interferon is only effective in about half of the patients and is associated with significant adverse effects. The fraction of people with HCV who can complete a successful treatment is estimated to be no more than 10 percent. Recent development of direct-acting antivirals against HCV, such as protease and polymerase inhibitors, is promising but still requires combination with peginterferon and ribavirin for maximal efficacy. In addition, these agents are associated with high rate of resistance and many have significant side effects. Due to the lack of a culture system for infectious HCV, the search for new HCV drugs has been greatly hampered. […] High-throughput screening (HTS) with an infectious HCV system would cover the complete spectrum of potentially druggable targets in all stages of HCV lifecycle, and would have more biological relevance than other cell-based assays. […]
Cells were plated in a 1536-wel tissue culture grade plates at a final concentration of 1,000 cells/well (3 uL volume). […] The luminescence signal was read for 15 sec using the PerkinElmer ViewLux plate reader.
For orientation: In qHTS, concentration-response curves come from the screen itself.
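Further: 44 h compound exposure; nearly all actives have a fitted effect of over 55% in size.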

As to `CC[N+]1(C)CCCC(OC(=O)C(O)(c2ccccc2)c2ccccc2)C1` (configuration not stated), the Potency entry was “inactive”.

On to `CC1=CC(=Cc2sc3ccccc3[n+]2C)C=C(C)O1`, for which the Potency was 7.05 µM (active).
